Measurements from PubChem BioAssay (NCATS).
Records with an inconclusive call do not appear. Active and inactive are the calls of the source. The call rests on the fitted dose curve; in most records, active means well fitted inhibition curve with a large enough effect; inconclusive means small, poorly fitted or top-dose-only effect; inactive means flat fitted curve, though single readings scatter.

Key:
Experiment in all cases: qHTS profiling for inhibitors of Plasmodium falciparum proliferation (AID 504749); further: nearly all actives have a fitted effect of over 60% in size
Settings in all cases: P. falciparum in erythrocytes, SYBR Green DNA, 72 h; series mostly up to 28.7 µM
CP211 = tested on: CP211
Summary of the method: (§1)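 Fluorescence of SYBR Green-bound parasite DNA, read at 485/535 nm, served as the growth measure. Infected erythrocytes were cultured with compound 72 h; artemisinin (0.29 uM) and DMSO wells defined the normalization range.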

CP215 = tested on: CP215
Summary of the method: as §1

CP217 = tested on: CP217
Summary of the method: as §1

CP237 = tested on: CP237
Summary of the method: as §1

CP238 = tested on: CP238
Summary of the method: as §1

CP247 = tested on: CP247
Summary of the method: as §1

CP250 = tested on: CP250
Summary of the method: as §1

CP252 = tested on: CP252
Summary of the method: as §1

CP256 = tested on: CP256
Summary of the method: as §1

CP260 = tested on: CP260
Summary of the method: as §1

CP262 = tested on: CP262
Summary of the method: as §1

CP265 = tested on: CP265
Summary of the method: as §1

CP266 = tested on: CP266
Summary of the method: as §1

CP268 = tested on: CP268
Summary of the method: as §1

CP269 = tested on: CP269
Summary of the method: as §1

CP286 = tested on: CP286
Summary of the method: as §1

CP291 = tested on: CP291
Summary of the method: as §1

CP297 = tested on: CP297
Summary of the method: as §1

CP305 = tested on: CP305
Summary of the method: as §1

CP315 = tested on: CP315
Summary of the method: as §1

Measured: Potency

OC[C@@H](O)[C@@H](O)[C@H](O)[C@H](O)CO
inactive: all assays above

Cc1ccc(C(C)C)c(O)c1
inactive: all assays above

O=C(NCCCN1CCOCC1)c1ccc(Cl)cc1
inactive: all assays above

O=C1CC[C@@H](C(=O)O)N1
inactive: all assays above

NCC1CCC(C(=O)Oc2ccc(CCC(=O)O)cc2)CC1 (stereo not drawn)
inactive: all assays above

O=C(OOC(=O)c1ccccc1)c1ccccc1
not listed: CP297
inactive: all other assays above

O=C(O)CCCCC1CCSS1 (stereo not drawn)
inactive: all assays above

C=CCNC(N)=S
inactive: all assays above

N[C@@H](Cc1ccc(O)cc1)C(=O)O
inactive: all assays above

NS(=O)(=O)c1ccc(NC(=O)CCC(=O)O)cc1
not listed: CP291
inactive: all other assays above

O=C(CN1CCNCC1)NC1CCCCC1
inactive: all assays above

O=C(CCBr)N1CCN(C(=O)CCBr)CC1
inactive: all assays above

CC(=O)Nc1ccccc1
inactive: all assays above

OCC(O)CS (stereo not drawn)
inactive: all assays above
